Assay results published in the supplement of paper PMC4022240.
± gives the standard deviation.

Legend:
Test in all cases: peptide microarray binding signal (635 nm), min-max normalized on array (fraction of array maximum); higher = stronger binding
Conditions in all cases: peptide region: H3 1-13
[1] = molecular target: T1, HaloTag-ATRX ADD domain (163-292)
T1 chain: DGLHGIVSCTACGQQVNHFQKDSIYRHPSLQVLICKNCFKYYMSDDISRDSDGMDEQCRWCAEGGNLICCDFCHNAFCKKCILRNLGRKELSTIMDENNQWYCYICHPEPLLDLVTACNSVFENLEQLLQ
Protocol: (§1)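 Histone 13-mer peptides were synthesized as cellulose conjugates with a C-terminal 20-atom PEG linker and printed in triplicate on nitrocellulose. The sequence given is the unmodified backbone; PTMs (Kme1/2/3, Kac, Sph/Tph, Rme/Rme2a/Rme2s, Rcit) are listed in the label and the 'peptide modifications' condition. Slides were probed at 4 °C for 1 h with biotin-labelled (HQ)5-HaloTag reader fusions (ATRX-ADD, ING2-PHD) then streptavidin-Alexa647, or with rabbit histone antibodies then anti-rabbit Alexa647. The mean 635 nm signal of the triplicate spots was scaled 0-1 between the lowest and highest values on each array.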

[2] = molecular target: HaloTag-ING2 PHD (mouse Ing2 200-280)
Protocol: as §1

[3] = molecular target: anti-H3K4me3 antibody ab8580
Protocol: as §1

[4] = molecular target: anti-H3K9me3 antibody ab8898
Protocol: as §1

[5] = peptide modifications: H3K9me1 H3S10ph, binder concentration: 1:2,000 dilution
[6] = peptide modifications: H3K9me1 H3S10ph, binder concentration: 1:10,000 dilution
[7] = peptide modifications: H3K4me3 H3K9ac, binder concentration: 1:2,000 dilution
[8] = peptide modifications: H3K4me3 H3K9ac, binder concentration: 1:10,000 dilution
[9] = peptide modifications: H3K9me1, binder concentration: 1:2,000 dilution
[10] = peptide modifications: H3K9me1, binder concentration: 1:10,000 dilution
[11] = peptide modifications: H3K4me3 H3K9me2, binder concentration: 1:2,000 dilution
[12] = peptide modifications: H3K4me3 H3K9me2, binder concentration: 1:10,000 dilution
[13] = peptide modifications: H3K4me2 H3K9ac, binder concentration: 1:2,000 dilution
[14] = peptide modifications: H3K4me2 H3K9ac, binder concentration: 1:10,000 dilution
[15] = peptide modifications: H3K4me2 H3K9me2, binder concentration: 1:2,000 dilution
[16] = peptide modifications: H3K4me2 H3K9me2, binder concentration: 1:10,000 dilution
[17] = peptide modifications: H3K4me3, binder concentration: 1:2,000 dilution
[18] = peptide modifications: H3K4me3, binder concentration: 1:10,000 dilution
[19] = peptide modifications: H3K4me1 H3T6ph, binder concentration: 1:2,000 dilution
[20] = peptide modifications: H3K4me1 H3T6ph, binder concentration: 1:10,000 dilution
[21] = peptide modifications: H3K4me1 H3K9me2, binder concentration: 1:2,000 dilution
[22] = peptide modifications: H3K4me1 H3K9me2, binder concentration: 1:10,000 dilution
[23] = peptide modifications: H3K9me2, binder concentration: 1:2,000 dilution
[24] = peptide modifications: H3K9me2, binder concentration: 1:10,000 dilution

ARTKQTARKSTGG [H3 1-13 A R T K Q T A R Kme Sph T G G]
peptide microarray binding signal ([1]; peptide modifications: H3K9me1 H3S10ph, binder concentration: 50 nM): 0.01 ± 0.00047
peptide microarray binding signal ([1]; peptide modifications: H3K9me1 H3S10ph, binder concentration: 500 nM): 0.0275 ± 0.00045
peptide microarray binding signal ([2]; peptide modifications: H3K9me1 H3S10ph, binder concentration: 10 nM): 0.00961 ± 0.00044
peptide microarray binding signal ([2]; peptide modifications: H3K9me1 H3S10ph, binder concentration: 100 nM): 0.02 ± 0.0008
peptide microarray binding signal [3, 5]: 0.000831 ± 3.9e-05
peptide microarray binding signal [3, 6]: 0.000171 ± 5.1e-06
peptide microarray binding signal [4, 5]: 0.00233 ± 0.00015
peptide microarray binding signal [4, 6]: 0.00138 ± 2.7e-05

ARTKQTARKSTGG [H3 1-13 A R T Kme3 Q T A R Kac S T G G]
peptide microarray binding signal ([1]; peptide modifications: H3K4me3 H3K9ac, binder concentration: 50 nM): 0.00768 ± 0.00092
peptide microarray binding signal ([1]; peptide modifications: H3K4me3 H3K9ac, binder concentration: 500 nM): 0.00948 ± 0.00033
peptide microarray binding signal ([2]; peptide modifications: H3K4me3 H3K9ac, binder concentration: 10 nM): 0.216 ± 0.039
peptide microarray binding signal ([2]; peptide modifications: H3K4me3 H3K9ac, binder concentration: 100 nM): 0.199 ± 0.014
peptide microarray binding signal [3, 7]: 0.289 ± 0.062
peptide microarray binding signal [3, 8]: 0.621 ± 0.31
peptide microarray binding signal [4, 7]: 0.0528 ± 0.047
peptide microarray binding signal [4, 8]: 0.0162 ± 0.0043

ARTKQTARKSTGG [H3 1-13 A R T K Q T A R Kme S T G G]
peptide microarray binding signal ([1]; peptide modifications: H3K9me1, binder concentration: 50 nM): 0.0276 ± 0.00028
peptide microarray binding signal ([1]; peptide modifications: H3K9me1, binder concentration: 500 nM): 0.0642 ± 0.0027
peptide microarray binding signal ([2]; peptide modifications: H3K9me1, binder concentration: 10 nM): 0.0068 ± 0.00044
peptide microarray binding signal ([2]; peptide modifications: H3K9me1, binder concentration: 100 nM): 0.0424 ± 0.0055
peptide microarray binding signal [3, 9]: 0.00068 ± 2.9e-05
peptide microarray binding signal [3, 10]: 0.000628 ± 6.7e-06
peptide microarray binding signal [4, 9]: 0.00122 ± 7.3e-05
peptide microarray binding signal [4, 10]: 0.00098 ± 4.6e-05

ARTKQTARKSTGG [H3 1-13 A R T Kme3 Q T A R Kme2 S T G G]
peptide microarray binding signal ([1]; peptide modifications: H3K4me3 H3K9me2, binder concentration: 50 nM): 0.0174 ± 0.00053
peptide microarray binding signal ([1]; peptide modifications: H3K4me3 H3K9me2, binder concentration: 500 nM): 0.0402 ± 0.003
peptide microarray binding signal ([2]; peptide modifications: H3K4me3 H3K9me2, binder concentration: 10 nM): 0.735 ± 0.11
peptide microarray binding signal ([2]; peptide modifications: H3K4me3 H3K9me2, binder concentration: 100 nM): 0.869 ± 0.12
peptide microarray binding signal [3, 11]: 0.929 ± 0.063
peptide microarray binding signal [3, 12]: 0.889 ± 0.23
peptide microarray binding signal [4, 11]: 0.11 ± 0.025
peptide microarray binding signal [4, 12]: 0.0347 ± 0.004

ARTKQTARKSTGG [H3 1-13 A R T Kme2 Q T A R Kac S T G G]
peptide microarray binding signal ([1]; peptide modifications: H3K4me2 H3K9ac, binder concentration: 50 nM): 0.0115 ± 0.00036
peptide microarray binding signal ([1]; peptide modifications: H3K4me2 H3K9ac, binder concentration: 500 nM): 0.0237 ± 0.0019
peptide microarray binding signal ([2]; peptide modifications: H3K4me2 H3K9ac, binder concentration: 10 nM): 0.954 ± 0.21
peptide microarray binding signal ([2]; peptide modifications: H3K4me2 H3K9ac, binder concentration: 100 nM): 0.716 ± 0.27
peptide microarray binding signal [3, 13]: 0.298 ± 0.09
peptide microarray binding signal [3, 14]: 0.293 ± 0.1
peptide microarray binding signal [4, 13]: 0.00778 ± 0.00063
peptide microarray binding signal [4, 14]: 0.00824 ± 0.00044

ARTKQTARKSTGG [H3 1-13 A R T Kme2 Q T A R Kme2 S T G G]
peptide microarray binding signal ([1]; peptide modifications: H3K4me2 H3K9me2, binder concentration: 50 nM): 0.0279 ± 0.0029
peptide microarray binding signal ([1]; peptide modifications: H3K4me2 H3K9me2, binder concentration: 500 nM): 0.0628 ± 0.0034
peptide microarray binding signal ([2]; peptide modifications: H3K4me2 H3K9me2, binder concentration: 10 nM): 0.766 ± 0.063
peptide microarray binding signal ([2]; peptide modifications: H3K4me2 H3K9me2, binder concentration: 100 nM): 0.786 ± 0.077
peptide microarray binding signal [3, 15]: 0.408 ± 0.12
peptide microarray binding signal [3, 16]: 0.343 ± 0.15
peptide microarray binding signal [4, 15]: 0.0325 ± 0.0041
peptide microarray binding signal [4, 16]: 0.0104 ± 0.00076

ARTKQTARKSTGG [H3 1-13 A R T Kme3 Q T A R K S T G G]
peptide microarray binding signal ([1]; peptide modifications: H3K4me3, binder concentration: 50 nM): 0.00868 ± 0.00032
peptide microarray binding signal ([1]; peptide modifications: H3K4me3, binder concentration: 500 nM): 0.0201 ± 0.0038
peptide microarray binding signal ([2]; peptide modifications: H3K4me3, binder concentration: 10 nM): 0.383 ± 0.2
peptide microarray binding signal ([2]; peptide modifications: H3K4me3, binder concentration: 100 nM): 0.232 ± 0.072
peptide microarray binding signal [3, 17]: 0.596 ± 0.33
peptide microarray binding signal [3, 18]: 0.549 ± 0.54
peptide microarray binding signal [4, 17]: 0.0584 ± 0.025
peptide microarray binding signal [4, 18]: 0.0227 ± 0.011

ARTKQTARKSTGG [H3 1-13 A R T Kme Q Tph A R K S T G G]
peptide microarray binding signal ([1]; peptide modifications: H3K4me1 H3T6ph, binder concentration: 50 nM): 0.00661 ± 0.00014
peptide microarray binding signal ([1]; peptide modifications: H3K4me1 H3T6ph, binder concentration: 500 nM): 0.0257 ± 0.00052
peptide microarray binding signal ([2]; peptide modifications: H3K4me1 H3T6ph, binder concentration: 10 nM): 0.087 ± 0.04
peptide microarray binding signal ([2]; peptide modifications: H3K4me1 H3T6ph, binder concentration: 100 nM): 0.211 ± 0.02
peptide microarray binding signal [3, 19]: 0.00296 ± 0.00042
peptide microarray binding signal [3, 20]: 0.00194 ± 0.00011
peptide microarray binding signal [4, 19]: 0.00414 ± 0.00036
peptide microarray binding signal [4, 20]: 0.00259 ± 0.00028

ARTKQTARKSTGG [H3 1-13 A R T Kme Q T A R Kme2 S T G G]
peptide microarray binding signal ([1]; peptide modifications: H3K4me1 H3K9me2, binder concentration: 500 nM): 0.0151 ± 0.00042
peptide microarray binding signal ([2]; peptide modifications: H3K4me1 H3K9me2, binder concentration: 10 nM): 0.155 ± 0.014
peptide microarray binding signal ([2]; peptide modifications: H3K4me1 H3K9me2, binder concentration: 100 nM): 0.182 ± 0.062
peptide microarray binding signal [3, 21]: 0.0488 ± 0.0073
peptide microarray binding signal [3, 22]: 0.0289 ± 0.0056
peptide microarray binding signal [4, 21]: 0.00408 ± 0.00035
peptide microarray binding signal [4, 22]: 0.00409 ± 0.00034

ARTKQTARKSTGG [H3 1-13 A R T K Q T A R Kme2 S T G G]
peptide microarray binding signal ([1]; peptide modifications: H3K9me2, binder concentration: 50 nM): 0.0139 ± 0.0015
peptide microarray binding signal ([1]; peptide modifications: H3K9me2, binder concentration: 500 nM): 0.0282 ± 0.0022
peptide microarray binding signal ([2]; peptide modifications: H3K9me2, binder concentration: 10 nM): 0.00668 ± 0.00014
peptide microarray binding signal ([2]; peptide modifications: H3K9me2, binder concentration: 100 nM): 0.00935 ± 0.00046
peptide microarray binding signal [3, 23]: 0.00104 ± 0.0001
peptide microarray binding signal [3, 24]: 0.000571 ± 1.1e-05
peptide microarray binding signal [4, 23]: 0.00128 ± 6.2e-05
peptide microarray binding signal [4, 24]: 0.000923 ± 9.6e-06
